Compound activity as filed in PubChem BioAssay.
Hits are enriched below; roughly 28% of the tested compounds scored in any of these assays.
CYP2C19 inh = blocks human cytochrome P450 2C19. P33261. CYP2C19 Supersomes, luciferin-H EGE luminescence, 30 min. inhibition, % at 5 µM. 96,000 compounds, 21% hits. AID 778;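 active = CYP2C19 inhibition above a set limit at 5 µM in the primary screen, cut at about 50% in these data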;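 note: plate controls were negative control wells for no effect and 2.5 mM tranylcypromine positive control for full effect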
PTK2B oligo ant = blocks oligomerization of human Pyk2 in cells | Q14289 | Q293 cells, Pyk2 FERM NanoBiT luminescence; hits give low values | z-score (the deposit names both 25 µM and 10 µM) | 99,000 compounds, 0.83% hits | AID 1347419;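 active = Z-score of -3 or lower, scaled per plate to the spread of control and sample wells; inactive = z-score above -3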;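 note: negative z-score means lost luminescence so less FERM oligomerization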
CYP2C9 inhib = inhibitors of human CYP2C9; P11712; CYP2C9 Supersomes, luciferin-H conversion, luminescence; inhibition, % at 5 µM; 96,000 compounds, 20% hits; AID 777;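 active = blocking of liver enzyme CYP2C9 beyond about 50% at 5 µM, limit read from the data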
CYP2C9 act = CYP2C9 (human) activation; recombinant CYP2C9, luciferin-H conversion, luminescence; hits give high values; factor 1 = untreated enzyme, 0 = blocked; activation factor at 5 µM; 96,000 compounds, 1.4% hits;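 active = activation factor of 2 or more for CYP2C9 at a 5 µM dose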;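 note: 0 = sulfaphenazole-blocked wells and 1 = vehicle-only wells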
CYP2C19 act = increases human CYP2C19 enzyme activity; P33261; recombinant CYP2C19, luciferin-H EGE luminescence; hits give high values; 0 = fully inhibited enzyme, 1 = untreated enzyme; activation factor at 5 µM; 96,000 tested, under 10 active; AID 1025;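 active = activation factor of at least 2 at 5 µM in the primary screen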;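 note: 0 = wells with 2.5 mM tranylcypromine and 1 = vehicle-only wells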
Starred values were filed as active, the others as inactive.

For O=C(CCCCC(=O)N1CCN(c2ccccc2)CC1)N1CCN(c2ccccc2)CC1 the results were CYP2C19 inh 18, CYP2C9 inhib 23, CYP2C9 act 0.8 and CYP2C19 act 0.8.
Nc1nc(SCC(=O)Nc2ccc(Br)cc2F)n[nH]1 was read as CYP2C19 inh 93*, PTK2B oligo ant -0.84, CYP2C9 inhib 49, CYP2C9 act 0.5 and CYP2C19 act 0.1.
For Cc1ccccc1-c1nnc(SCC(=O)NC2CCCCC2)o1 the results were PTK2B oligo ant 1.2.
`CCc1ccc(-c2nc(CN3CCC(C(=O)NCCN(CC)c4ccccc4)CC3)c(C)o2)cc1` gave CYP2C19 inh 7, PTK2B oligo ant -1.3, CYP2C9 inhib 18, CYP2C9 act 0.8 and CYP2C19 act 0.9.
`O=C(Cn1ncc2c(=O)oc3ccccc3c21)NC1CC1` gave CYP2C19 inh 4, PTK2B oligo ant -0.28, CYP2C9 inhib 11, CYP2C9 act 0.9 and CYP2C19 act 1.
For COc1ccccc1N(CC(=O)Nc1ccc(F)c(F)c1)S(C)(=O)=O the results were CYP2C19 inh 88*, PTK2B oligo ant -0.58, CYP2C9 inhib 66*, CYP2C9 act 0.3 and CYP2C19 act 0.1.
Cn1c(SCC(=O)N2c3ccccc3Sc3ccccc32)nnc1-c1ccco1 was read as CYP2C19 inh 68*, PTK2B oligo ant -0.83, CYP2C9 inhib 70*, CYP2C9 act 0.3 and CYP2C19 act 0.3.
Screening COc1cccc(/C=C/C(=C2\C(=O)N(c3ccccc3)N=C2C)c2ccc(Br)cc2)c1OC returned PTK2B oligo ant -1.2.
CCN(CC)S(=O)(=O)c1ccc2c(c1)nc(SCC(=O)NC1CC1)n2-c1ccccc1OC was read as CYP2C19 inh 21, PTK2B oligo ant -3.3*, CYP2C9 inhib 75*, CYP2C9 act 0.2 and CYP2C19 act 0.8.
Screening O=C(CSc1nc(O)c(C2CCCCC2)c(=O)[nH]1)Nc1ccc(Cl)cc1 returned CYP2C19 inh 15, PTK2B oligo ant -1.4, CYP2C9 inhib 66*, CYP2C9 act 0.3 and CYP2C19 act 0.8.
For Cc1ccc(CN2C(=O)CCC2C(=O)NCc2cccnc2)cc1 (stereo unspecified) the results were CYP2C19 inh 19, PTK2B oligo ant -0.1, CYP2C9 inhib 3, CYP2C9 act 1 and CYP2C19 act 0.8.
Screening CCC1(CC)C(=O)C(C)(C)C(=O)OC1c1ccccn1 (stereo unspecified) returned CYP2C19 inh 33, PTK2B oligo ant 0.9, CYP2C9 inhib 60*, CYP2C9 act 0.4 and CYP2C19 act 0.7.
Screening COc1ccc(Cc2nnc(NS(C)(=O)=O)s2)cc1 returned CYP2C19 inh 0, PTK2B oligo ant 0.28, CYP2C9 inhib 35, CYP2C9 act 0.7 and CYP2C19 act 1.
`CCCC(C(=O)c1ccccc1)n1cncn1` (stereo unspecified) gave CYP2C19 inh 17, PTK2B oligo ant -0.89, CYP2C9 inhib 5, CYP2C9 act 0.9 and CYP2C19 act 0.8.
`Cc1cc(C)n(-c2nnc(C)n2/N=C/c2ccccc2OCc2ccccc2Cl)n1` gave CYP2C19 inh 56*, PTK2B oligo ant -0.99, CYP2C9 inhib 52*, CYP2C9 act 0.5 and CYP2C19 act 0.4.
For CCCCOC(=O)Nc1nc(CC(=O)OCC)cs1 the results were CYP2C19 inh 91*, PTK2B oligo ant 0.35, CYP2C9 inhib 82*, CYP2C9 act 0.2 and CYP2C19 act 0.1.
For COc1cccc(C2CC(c3ccccc3)n3ncnc3N2)c1 (stereo unspecified) the results were CYP2C19 inh 51*, CYP2C9 inhib 24, CYP2C9 act 0.8 and CYP2C19 act 0.5.
`COc1ccc(NC(=O)Cn2cc(C(=O)c3ccco3)c3ccccc32)cc1` gave CYP2C19 inh -11, PTK2B oligo ant -3*, CYP2C9 inhib 10, CYP2C9 act 0.9 and CYP2C19 act 1.1.
`CCOC(=O)c1ccc(NC(=O)c2ccc(C)c(S(=O)(=O)N3CCOCC3)c2)cc1` gave CYP2C19 inh 26, PTK2B oligo ant -3, CYP2C9 inhib -15, CYP2C9 act 1.1 and CYP2C19 act 0.7.
For CCOC(=O)c1cnn(-c2ccccc2)c1-n1cccc1C(=O)C(=O)Nc1ccccc1 the results were CYP2C19 inh 46, PTK2B oligo ant -0.4, CYP2C9 inhib 72*, CYP2C9 act 0.3 and CYP2C19 act 0.5.
Screening O=C(CSc1n[nH]c(-c2ccncc2)n1)Nc1ccccn1 returned CYP2C19 inh 50*, PTK2B oligo ant -0.14, CYP2C9 inhib 77*, CYP2C9 act 0.2 and CYP2C19 act 0.5.
